Data taken from PubChem BioAssay AID1851 (National Center for Advancing Translational Sciences (NCATS), 2009).
Values joined by “and” are separate entries in the source; they are usually repeats but may differ in a detail not shown here. Equal values may be shown once. In all, about 16,000 compounds went through this assay and about 5,800 (36%) were called active. Roughly 23% stayed inconclusive and do not appear here. The list shows a part of the results. Unmarked numbers belong to inactive results. Calls follow the shape of the dose curve; as a rule, active = well fitted curve in the direction sought with a large enough effect; inconclusive = small, poorly fitted or top-dose-only effect, or effect the other way; inactive = no such curve, though single readings can be large or run the other way.

What follows are compounds tested against Cytochrome P450 2C19 (Homo sapiens) (UniProt P33261) (assay: Cytochrome panel assay with activity outcomes). Conditions: recombinant CYP, pro-luciferin dealkylation, luminescence, p450-cyp2c19; series mostly up to 57.1 µM.
% is scaled to controls: 0 for no effect and ±100 for the full control effect.

Chain of Cytochrome P450 2C19 (Homo sapiens) (P33261 whole entry, looked up): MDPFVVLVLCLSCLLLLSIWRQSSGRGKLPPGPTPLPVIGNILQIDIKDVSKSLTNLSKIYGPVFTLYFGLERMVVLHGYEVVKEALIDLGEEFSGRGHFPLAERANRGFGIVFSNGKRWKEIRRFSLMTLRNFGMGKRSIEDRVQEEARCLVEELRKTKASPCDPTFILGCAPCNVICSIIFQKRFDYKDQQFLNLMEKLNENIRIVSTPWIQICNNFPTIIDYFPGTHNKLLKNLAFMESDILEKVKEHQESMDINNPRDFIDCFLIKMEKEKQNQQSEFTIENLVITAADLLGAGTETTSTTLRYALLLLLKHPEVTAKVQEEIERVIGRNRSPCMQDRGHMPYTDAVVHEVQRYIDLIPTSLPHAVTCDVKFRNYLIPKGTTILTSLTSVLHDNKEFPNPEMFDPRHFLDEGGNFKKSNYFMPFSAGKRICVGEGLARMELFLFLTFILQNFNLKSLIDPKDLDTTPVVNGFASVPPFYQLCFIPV

SMILES | AC50 | activity, negative = inhibition
CC(C)(C)N1C(=O)[C@H]2[C@@H]3[C@H](O)C=CC(=O)[C@H]3CC[C@H]2C1=O | – | 23.7% [at 11.4 µM]
COc1ccc([C@H]2Sc3ccccc3N(CCN(C)C)C(=O)[C@H]2OC(C)=O)cc1 | inactive | –
Cc1ccccc1C(=O)NC(C)c1ccc2c(c1)CCCC2 (stereo not drawn) | 2.82 µM (active) | –
CC(C)CC(=O)N[C@H](C(=O)N[C@H](C(=O)N[C@@H](CC(C)C)[C@H](O)CC(=O)N[C@@H](C)C(=O)N[C@@H](CC(C)C)[C@H](O)CC(=O)O)C(C)C)C(C)C | – | -5.61% [at 25.6 µM]
CC(=O)Nc1cccc(NC(=O)C2CCCN2C(=O)Nc2ccccc2C)c1 (stereo not drawn) | inactive | –
CCN1C(=O)[C@H]2[C@H]3[C@H](O)[C@H](O)C/C(=N/OC[C@@H](O)COCc4ccco4)[C@H]3CC[C@@H]2C1=O | – | -33.5% [at 11.4 µM]
O=c1c(-c2ccccc2)nc2cnc(N3CCOCC3)nc2n1C1CC1 | inactive | –
Cc1cc(C)c(C#N)c(SCc2cc3c(cc2Cl)OCO3)n1 | 6.31 µM (active) | –
COc1ccc(C(=O)NCC(=O)OCc2cccc(Br)c2)cc1 | 3.55 µM (active) | –
Nc1nc(=O)c2[nH]cnc2n1O | – | -10.6% [at 11.4 µM]
C[C@@H]1CC[C@@H]2C(=O)N3[C@@H](CC[C@@H](C)[C@@H]3c3ccc(-c4ccco4)cc3)C(=O)N2[C@H]1c1ccc(-c2ccco2)cc1 | – | 0.199% [at 11.4 µM]
N#Cc1cccc(-c2nc(N3CCNCC3)c3ccccc3n2)c1 | inactive | –
Fc1cc(Br)ccc1NC(=S)NCCc1ccccc1 | 1.58 µM (active) | –
CCN1CCCC1Cn1cnc2c([nH]c3ccc(C)cc32)c1=O (stereo not drawn) | inactive | –
CCNc1ncc2nc(C)c(=O)n(Cc3cccc(OC)c3)c2n1 | 10 µM (active) | –
c1ccc2cc(Sc3ncnc4c3oc3ccccc34)ccc2c1 | 2 µM (active) | –
Cc1cccc(C(=O)NC2CCN(C(=S)NCc3ccco3)CC2)c1 | 28.2 µM (active) | –
Cc1cnc(CNc2ccnc(-c3ccccc3C)n2)cn1 | inactive | –
NC1=N[C@H](c2ccc(Cl)cc2)N(c2ccc(S(=O)(=O)Nc3ncccn3)cc2)C(N)=N1 | – | 8.72% [at 11.4 µM]
COC(=O)[C@@H]1[C@@H]2C[C@H]3c4[nH]c5ccccc5c4CCN3C[C@@H]2CC[C@@H]1OS(=O)(=O)O | – | -2.78% [at 11.4 µM]
Cc1cccc(C)c1NC(=O)CN1CCN(CCCC(c2ccc(F)cc2)c2ccc(F)cc2)CC1 | inactive | –
COc1ccc(-n2cccc2C=O)cc1OC | inactive | –
O=C(NCCO[N+](=O)[O-])c1cccnc1 | 3.98 µM (active) | –
COC(=O)[C@@H]1CC[C@H](C)[C@@H](c2ccc(C)cc2)N1C(=O)c1ccc(/C=N\OCC[C@@H]2C=C[C@H](OC(C)=O)[C@H](COC(C)=O)O2)cc1 | – | -15.5% [at 11.4 µM]

SMILES | AC50 | activity, negative = inhibition
CN1CCN(NC(=O)CN2C(=O)/C(=C/c3c(Cl)cccc3Cl)SC2=S)CC1 | 4.47 µM (active) | –
C1CCc2nnnn2CC1 | – | 21.2% [at 25.6 µM]
COc1ccc(-n2c(=O)c(-c3cc(F)cc(F)c3)nc3cnc(N4CCNCC4)nc32)cc1 | inactive | –
O=C(c1csnn1)N1CCC2(CC1)CN(Cc1cc(C(F)(F)F)cc(C(F)(F)F)c1)C2 | inactive | –
CC1(C)[C@@H]2CC[C@]1(C)[C@@H](OC(=O)CSC#N)C2 | – | -26.6% [at 11.4 µM]
O=C(O)C1=C/C(=C(/c2ccccc2)c2cc(C(=O)O)c(O)c3ccccc23)c2ccccc2C1=O | – | 29% [at 11.4 µM] and -20.5% [at 11.4 µM]
COc1ccc(-c2nc3cnc(N4CCNCC4)nc3n(C)c2=O)cc1 | inactive | –
COC(=O)c1sccc1-c1ccc(C(=O)Nc2cccc(Cl)c2)o1 | 3.16 µM (active) | –
Cc1cc(NC(=O)Nc2ccc(F)cc2)no1 | 14.1 µM (active) | –
COc1ccc(C(=O)N2CCC3(CC2)CN(C(=O)Nc2ccccc2)C3)cc1 | inactive | –
Cn1nc(-c2ccc(N3CCOCC3)c(NS(=O)(=O)c3ccc(Cl)cc3)c2)c2ccccc2c1=O | 0.708 µM (active) | –
CC(=O)N1CCC2(CC1)CCN(c1ccccn1)CC2 | inactive | –
c1cncc(-c2cncnc2-n2ccnc2)c1 | inactive | –
Cc1ccccc1C(=O)Oc1ccc(Br)cc1C(=S)N1CCCC1 | 2.24 µM (active) | –
CCn1c(SCc2cccc(C)c2)nnc1-c1ccc(C)cc1 | 2.24 µM (active) | –
O=C(C1=C(O)C(=O)N(Cc2ccco2)C1c1ccccc1)c1cccs1 (stereo not drawn) | inactive | –
CC1CCN(C(=O)CSc2nc3cccnc3n2C)CC1 | 8.91 µM (active) | –
C/C(CCN1CCCc2nc(C)c(C)cc21)=N\O[C@@H](C)CN1CCCCc2nc(C)c(C)cc21 | – | 9.26% [at 11.4 µM]
C=CCNC(=O)c1onc(CSc2ccc(F)cc2)c1C(=O)O | 5.62 µM (active) | –
O=C1CS/C(=C\[N+](=O)[O-])N1c1ccc(OC(F)(F)F)cc1 | 3.98 µM (active) | –
Cn1c(N)c(C(=O)CSc2ccc3c(c2)OCCO3)c(=O)n(C)c1=O | 5.62 µM (active) | –
COc1ccc(Oc2ncc3nc(-c4ccc(Cl)cc4)c(=O)n(C)c3n2)cc1 | inactive | –
CC1=C(C(=O)Nc2ccccc2)C(c2ccco2)NC(=S)N1 (stereo not drawn) | 35.5 µM (active) | –
CN(C)CCCO[C@H]1[C@@H]2OC(C)(C)O[C@@H]2O[C@@H]1[C@H](O)CO | inactive | –

SMILES | AC50 | activity, negative = inhibition
Cc1nnc(C)n1/N=C/c1ccc(-c2ccccc2)cc1 | inactive | –
COc1ccccc1CNc1ccnc(-c2ccc(N(C)C)cc2)n1 | 10 µM (active) | –
CN(C)c1nc(N)c(C(=O)N=C(N)N)nc1Cl | inactive | –
O=C(O)[C@@H]1CCCNC1 | – | -17.7% [at 25.6 µM]
Cc1cnc2cc(Cl)ccc2c1SCC(=O)O | – | 24.8% [at 11.4 µM]
CCNc1ncc2nc(-c3ccc(Cl)cc3)c(=O)n(C)c2n1 | inactive | –
COc1ccc(/C=N/NC(=O)CCCOc2ccc(Cl)cc2Cl)cc1[N+](=O)[O-] | 1 µM (active) | –
Cc1ccc(C(=O)NC(=S)NCC(=O)c2ccccc2)cc1 | inactive | –
O=C(Nc1cccc2cccnc12)[C@@H]1[C@@H](C(=O)O)[C@H]2CC[C@@H]1O2 | – | 29.3% [at 11.4 µM]
Nc1ccccc1SCc1csc(-c2ccc(Cl)cc2)n1 | 0.501 µM (active) | –
O=C(N/C(=C/c1ccc(Br)cc1)c1nc2ccccc2[nH]1)c1ccco1 | 3.16 µM (active) | –
Cn1c(=O)c2c(nc(N3CCN(c4ccccn4)CC3)n2Cc2ccc(Cl)cc2Cl)n(C)c1=O | 6.31 µM (active) | –
NC(N)=N/N=C\c1ccc(C2CCNCC2)cc1 | – | 23.7% [at 11.4 µM]
CC(C)C[C@H](NC(=O)N1CCCCCC1)C(=O)N[C@H](Cc1cn(C)c2ccccc12)C(=O)N[C@H](Cc1ccccn1)C(=O)O | inactive | –
Cc1nc(S(=O)(=O)NC2CCCCC2)c(C#N)c(C)c1Cl | 2.82 µM (active) | –
COc1ccccc1CNC(=O)CCN1C(=O)COc2ccc(C)cc21 | 3.16 µM (active) | –
CC(C)[C@@H](OCc1ccccc1)[C@H](C)/C=N\OC[C@@H](O)[C@@H]1O[C@@H]2OC(C)(C)O[C@@H]2[C@H]1O | – | -18.3% [at 11.4 µM]
COC(=O)[C@@]1(Cc2ccc(F)cc2)[C@H]2c3cc(C(=O)N4CCCC4)n(CCc4c[nH]c5ccc(OC)cc45)c3C[C@H]2CN1C(=O)c1ccccc1 | 7.94 µM (active) | –
CC(=O)N1CCN(C(=O)CC2OC(=O)c3ccccc32)CC1 (stereo not drawn) | 1.78 µM (active) | –
CCCCOC(=O)c1ccc(O)cc1 | 6.31 µM (active) | –
Fc1cccc(F)c1C(Nc1nncs1)Nc1nncs1 | – | 7.56% [at 11.4 µM]
CN1Cc2c(C(=O)OC(C)(C)C)ncn2-c2ccsc2C1=O | 1.26 µM (active) | –
O=C(Nc1ccc(Br)cc1)C1CCC(=O)N1Cc1ccccc1Cl (stereo not drawn) | 0.631 µM (active) | –
C[C@@](N)(C(=O)O)c1ccc(P(=O)(O)O)cc1 | inactive | –

SMILES | AC50 | activity, negative = inhibition
Cc1ccc(C(=O)c2ccc(CC(=O)O)n2C)cc1 | inactive | –
O=C(CSc1nc2ccccc2o1)Nc1nc2ccccc2s1 | 1.78 µM (active) | –
O=C(/C=C/c1cccc(Cl)c1)Nc1ccncc1 | 0.0708 µM (active) | –
Cc1nc(SC(C(=O)c2ccccc2)c2ccccc2)n[nH]1 (stereo not drawn) | 2.51 µM (active) | –
O=c1c(Cl)c(N2CCN(S(=O)(=O)c3ccc(F)cc3)CC2)cnn1-c1cccc(Cl)c1 | 4.47 µM (active) | –
Cc1cccc(NC(=O)CCSc2nc(C)cc(C)n2)c1 | 4.47 µM (active) | –
CCCCN1CCC(COC(=O)c2cc(Cl)c(N)c3c2OCCO3)CC1 | inactive | –
Cc1ccc(S(=O)(=O)N[C@H](C(=O)Oc2ccc3c(C(F)(F)F)cc(=O)oc3c2)c2ccccc2)cc1 | 20 µM (active) | –
Cc1ccc(C(=O)N/N=C\c2cccn2C)cn1 | inactive | –
Cc1ccccc1C(=O)Nc1cccc(NC(=S)NC(=O)c2cccs2)c1 | 3.55 µM (active) | –
Cn1cccc1C(=O)N1CCC2(CC1)CCN(c1ccncc1)CC2 | inactive | –
Cc1ccc(C2C(C(=O)c3ccco3)=C(O)C(=O)N2c2nnc(C)s2)cc1 (stereo not drawn) | inactive | –
Nc1ccc(S(=O)(=O)Nc2ccc(Cl)nn2)cc1 | inactive | –
O=S(=O)(c1cccc2nsnc12)N1CCCC1 | 0.891 µM (active) | –
COC(=O)c1cc(=O)[nH]c(=O)[nH]1 | – | 23% [at 11.4 µM]
COc1ccc2cc3cc(C(=O)NCCN4CCN(c5ccccc5F)CC4)oc3nc2c1 | 28.2 µM (active) | –
CCOC(=O)Oc1c(OC)cc(C(=O)O[C@H]2C[C@H]3CN4CCc5c([nH]c6cc(OC)ccc56)[C@@H]4C[C@H]3[C@@H](C(=O)OC)[C@@H]2OC)cc1OC | – | 18.1% [at 25.6 µM]
O=C(Cc1ccccc1[N+](=O)[O-])NCc1ccccc1Cl | 31.6 µM (active) | –
COc1ccc(COC(=O)N/N=C2/C[C@@H](O)[C@@H](O)[C@@H]3[C@@H]4C(=O)N([C@@H](C)c5ccccc5)C(=O)[C@H]4CC[C@H]23)cc1 | – | 1.27% [at 11.4 µM]
Cc1ccccc1-n1ncc2c(SCC(=O)N3c4ccccc4CC3C)ncnc21 (stereo not drawn) | 7.08 µM (active) | –
CCS(=O)(=O)Nc1ccc(C2=NN(C(=O)c3ccco3)C(c3ccc(C)cc3)C2)cc1 (stereo not drawn) | 11.2 µM (active) | –
